In PubChem BioAssay (EPA / NIEHS) one finds outcome and AC50 data, which are given here for 20 compounds.

Several values for one entry are separate records, joined by “and”; a condition that tells them apart may be missing. Equal entries are not always repeated. Activity calls are given as the source filed them. How the source made its calls: active means hit-call score of the fitted dose curve at least 0.9, where 1 is the maximum; inactive means score below 0.9.

Read-out in this assay: Matrix Metallopeptidase 9 (MMP9), MMP9 (gene 4318)
In words: BSK_KF3CT_MMP9: BioMAP Diversity Plus: KF3CT Assay for Matrix Metallopeptidase 9 (MMP9) Biomarker Activity (AID 2283074).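 On AC50: MMP9 protein level quantified by ELISA in the co-culture.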 Particulars: primary human keratinocytes with fibroblasts; actives raise or lower the signal. The essentials:
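Human keratinocyte/foreskin fibroblast co-culture; compound added; 24 h; MMP-9 by ELISA; bidirectional fit vs DMSO baseline.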
With `O=C(O)CCC(F)(C(F)(F)F)C(F)(F)F`, the outcome was inactive.
Still for that read-out and setting: with `CC(C)CCCCCCOC(=O)c1ccccc1C(=O)OCCCCCCC(C)C` the entry was “inactive”.
One may read the AC50 as the concentration giving half of the maximal activity seen. For the compound `Oc1c(I)cc(I)cc1I`, the AC50 was 5.35 µM (active).
The same measure, in the same setting: with `O=C(O)C(F)(F)C(F)(F)C(F)(F)C(F)(F)C(F)(F)C(F)(F)C(F)(F)C(F)(F)C(F)(F)C(F)(F)F` the figure was 6.03 µM (active) and 3.85 µM (active) and 4.19 µM (active).
On to `CCC(=O)C(CC(C)N(C)C)(c1ccccc1)c1ccccc1` (stereo not given), for which the result was inactive.
Consider `Nc1ccc(-c2ccc(N)c(Cl)c2)cc1Cl`, for which the concentration at half-maximal activity (AC50) was 4.21 µM (active).
With `CCCCCCCCC(=O)NCc1ccc(O)c(OC)c1`, the result was inactive.
Consider `COC(=O)c1sccc1S(=O)(=O)NC(=O)Nc1nc(C)nc(OC)n1`, for which the result was inactive.
Same read-out and setting: the value for `O=c1[nH]c(=O)[nH]c(=O)[nH]1` was “inactive”; that for `O=Cc1cccc(Oc2ccccc2)c1` was “inactive”.
Same read-out and setting: the value for `COP(=S)(OC)Oc1ccc(S(=O)(=O)N(C)C)cc1` was “inactive”.
As to `C(=NC1CCCCC1)=NC1CCCCC1`, the half-maximal activity concentration (AC50) is 12.6 µM (active).
As for `O=[N+]([O-])c1ccc(O)c([N+](=O)[O-])c1`, the result was inactive.
For `CCC(C)(C)c1ccc(O)c(C(C)(C)CC)c1`, the AC50 was 10.3 µM (active).
In the case of `Cn1sc(Cl)cc1=O`, the result was inactive.
Still for that read-out and setting: the value for `O=S(=O)(c1ccc(Cl)cc1)c1ccc(Cl)cc1` was “inactive”.
Still for that read-out and setting: the value for `COC[C@H](C)N(C(=O)CCl)c1c(C)csc1C` was “inactive”.
In the case of `O=C1C2(Cl)C3(Cl)C4(Cl)C(Cl)(Cl)C5(Cl)C3(Cl)C1(Cl)C5(Cl)C24Cl` (stereo not given), the concentration at half-maximal activity (AC50) is 8.52 µM (active).
On the same count and under the same terms, with `COP(=S)(OC)Oc1ccc(Sc2ccc(OP(=S)(OC)OC)cc2)cc1` the figure was 10.4 µM (active); with `CCN1CCC2(CC1)COc1cc3c(cc12)N(C(=O)c1ccc(-c2ccc(-c4nnc(C)o4)cc2C)cc1)CC3`, 14.3 µM (active).
